Experiments:
Assay in all cases: DAPPL (digital affinity profiling via proximity ligation, sequencing); 10 mM Tris-HCl pH 7.5, 50 mM NaCl, 1 mM DTT, 4% glycerol, room temperature, 30 min; GST-TFs on glutathione beads, 16-mer random dsDNA library, 0.1% formaldehyde crosslink after washing; high values mean tight binding
Settings in all cases: protein: recombinant; tags: N-terminal GST; dsDNA, one strand shown
[1] = target: T1, ELK4 (Homo sapiens, UniProt P28324-2 1-405)
T1 sequence: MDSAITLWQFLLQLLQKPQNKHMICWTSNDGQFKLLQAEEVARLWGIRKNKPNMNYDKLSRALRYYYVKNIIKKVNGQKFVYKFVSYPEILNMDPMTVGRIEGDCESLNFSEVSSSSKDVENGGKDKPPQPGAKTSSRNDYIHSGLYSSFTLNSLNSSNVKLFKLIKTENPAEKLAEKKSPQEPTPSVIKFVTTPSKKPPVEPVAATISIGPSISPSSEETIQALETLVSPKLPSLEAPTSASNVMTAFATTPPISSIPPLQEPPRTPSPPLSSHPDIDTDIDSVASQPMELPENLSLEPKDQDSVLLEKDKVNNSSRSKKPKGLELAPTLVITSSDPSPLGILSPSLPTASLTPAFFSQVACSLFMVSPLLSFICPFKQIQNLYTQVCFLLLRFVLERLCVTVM
In short: (§1)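 The binding signal reported is, for every hexamer, its read frequency for a factor over its read frequency for the tag-only sample. Reads came from pools of yeast-expressed, GST-fused human transcription factors on glutathione beads, barcoded with DNA and mixed with that sample, which were incubated with 200 nmole of a random double-stranded 16-mer DNA library in Tris/NaCl/DTT/glycerol buffer at room temperature for 30 min. After washing, the pools were crosslinked with 0.1% formaldehyde, proximity-ligated with BsaI/T4 ligase for 1 h at 37 °C, PCR-amplified and sequenced on an Illumina NextSeq500.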

[2] = target: T2, ETV3L (Homo sapiens, UniProt Q6ZN32 1-361)
T2 sequence: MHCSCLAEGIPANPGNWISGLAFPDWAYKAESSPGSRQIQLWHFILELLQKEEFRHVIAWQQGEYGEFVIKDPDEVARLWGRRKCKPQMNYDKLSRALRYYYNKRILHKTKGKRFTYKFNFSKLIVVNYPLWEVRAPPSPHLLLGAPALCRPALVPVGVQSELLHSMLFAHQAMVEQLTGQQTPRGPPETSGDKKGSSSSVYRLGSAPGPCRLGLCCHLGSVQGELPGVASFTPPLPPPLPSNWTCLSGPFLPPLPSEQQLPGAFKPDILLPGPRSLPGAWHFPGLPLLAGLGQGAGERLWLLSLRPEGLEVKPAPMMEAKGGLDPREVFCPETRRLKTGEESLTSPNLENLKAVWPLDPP
In short: as §1

[3] = target: T3, ELK1 (Homo sapiens, UniProt P19419 1-428)
T3 sequence: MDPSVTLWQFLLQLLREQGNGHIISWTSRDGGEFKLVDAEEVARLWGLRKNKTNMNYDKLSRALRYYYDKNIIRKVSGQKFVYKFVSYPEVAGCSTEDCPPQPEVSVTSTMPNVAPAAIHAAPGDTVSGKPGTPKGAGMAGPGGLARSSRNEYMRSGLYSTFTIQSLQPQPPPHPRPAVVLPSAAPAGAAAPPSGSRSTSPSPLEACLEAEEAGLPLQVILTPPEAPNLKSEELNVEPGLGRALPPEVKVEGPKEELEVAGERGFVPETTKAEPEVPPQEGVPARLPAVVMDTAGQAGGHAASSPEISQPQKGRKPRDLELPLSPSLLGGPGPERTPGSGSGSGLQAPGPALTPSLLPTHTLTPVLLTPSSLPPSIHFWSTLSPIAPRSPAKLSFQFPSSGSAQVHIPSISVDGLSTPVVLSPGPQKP
In short: as §1

[4] = target: T4, FEV (Homo sapiens, UniProt Q99581 1-238)
T4 sequence: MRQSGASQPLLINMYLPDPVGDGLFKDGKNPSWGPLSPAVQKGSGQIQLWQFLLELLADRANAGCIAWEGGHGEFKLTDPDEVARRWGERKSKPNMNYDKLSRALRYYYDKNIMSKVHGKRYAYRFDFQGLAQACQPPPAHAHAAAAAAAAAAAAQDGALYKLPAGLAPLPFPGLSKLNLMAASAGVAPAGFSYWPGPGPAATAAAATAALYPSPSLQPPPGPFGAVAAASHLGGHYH
In short: as §1

[5] = target: T5, ETV2 (Homo sapiens, UniProt O00321 1-342)
T5 sequence: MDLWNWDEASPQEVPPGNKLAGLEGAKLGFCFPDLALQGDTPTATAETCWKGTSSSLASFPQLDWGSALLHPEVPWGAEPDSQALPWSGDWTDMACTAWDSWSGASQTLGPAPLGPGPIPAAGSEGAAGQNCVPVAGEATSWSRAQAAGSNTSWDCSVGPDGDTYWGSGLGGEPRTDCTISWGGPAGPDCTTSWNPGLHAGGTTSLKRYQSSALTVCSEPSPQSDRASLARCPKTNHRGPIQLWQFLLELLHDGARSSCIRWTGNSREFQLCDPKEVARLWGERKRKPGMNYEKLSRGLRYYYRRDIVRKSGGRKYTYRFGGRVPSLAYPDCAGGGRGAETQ
In short: as §1

[6] = target: SPI1 (Homo sapiens, UniProt P17947 1-270)
In short: as §1

[7] = target: SPIB (Homo sapiens, UniProt Q01892 1-262)
SPIB, sequence (Q01892 whole entry): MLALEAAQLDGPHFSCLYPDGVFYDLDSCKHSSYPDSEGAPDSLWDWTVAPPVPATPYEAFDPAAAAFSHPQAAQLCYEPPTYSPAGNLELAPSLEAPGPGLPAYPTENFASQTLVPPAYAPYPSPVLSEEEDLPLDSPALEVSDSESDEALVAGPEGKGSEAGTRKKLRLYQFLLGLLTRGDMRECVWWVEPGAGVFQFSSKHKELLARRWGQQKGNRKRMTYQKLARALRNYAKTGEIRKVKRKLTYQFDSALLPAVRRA
In short: as §1

[8] = target: T6, ETS2 (Homo sapiens, UniProt P15036 1-469)
T6 sequence: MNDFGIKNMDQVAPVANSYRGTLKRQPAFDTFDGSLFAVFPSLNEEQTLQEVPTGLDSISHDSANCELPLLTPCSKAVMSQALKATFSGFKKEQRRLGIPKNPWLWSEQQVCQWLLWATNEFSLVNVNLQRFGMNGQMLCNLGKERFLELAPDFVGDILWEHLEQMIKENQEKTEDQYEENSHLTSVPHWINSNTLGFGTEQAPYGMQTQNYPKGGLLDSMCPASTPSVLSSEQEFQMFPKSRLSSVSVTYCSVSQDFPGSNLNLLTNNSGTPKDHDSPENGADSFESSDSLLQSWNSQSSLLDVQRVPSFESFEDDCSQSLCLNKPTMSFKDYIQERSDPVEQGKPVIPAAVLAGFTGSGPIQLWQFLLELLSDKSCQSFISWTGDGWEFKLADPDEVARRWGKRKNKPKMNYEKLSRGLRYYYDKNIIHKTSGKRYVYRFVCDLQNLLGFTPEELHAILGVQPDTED
In short: as §1

[9] = target: T7, SPDEF (Homo sapiens, UniProt O95238 1-335)
T7 sequence: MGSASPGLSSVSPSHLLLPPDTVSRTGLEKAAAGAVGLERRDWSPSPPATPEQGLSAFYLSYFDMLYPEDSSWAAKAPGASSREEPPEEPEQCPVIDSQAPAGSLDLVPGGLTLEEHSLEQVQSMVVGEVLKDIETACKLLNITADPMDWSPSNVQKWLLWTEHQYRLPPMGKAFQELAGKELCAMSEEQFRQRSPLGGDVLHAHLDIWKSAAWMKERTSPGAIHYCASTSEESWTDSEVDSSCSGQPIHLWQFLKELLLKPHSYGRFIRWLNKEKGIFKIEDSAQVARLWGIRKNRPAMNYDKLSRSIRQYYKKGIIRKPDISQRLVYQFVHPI
In short: as §1

[10] = target: T8, ETV3 (Homo sapiens, UniProt P41162-2 1-143)
T8 sequence: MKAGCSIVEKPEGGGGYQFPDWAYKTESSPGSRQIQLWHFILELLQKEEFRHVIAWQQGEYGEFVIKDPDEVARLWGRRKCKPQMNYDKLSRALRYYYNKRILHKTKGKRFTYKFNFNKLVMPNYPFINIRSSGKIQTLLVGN
In short: as §1

With GCGCAC as the sequence, how does the binding signal [1] read?
The binding signal was 1.07 fold enrichment (6-mer frequency, TF over GST control).

What about the binding signal [2] of the same sequence?
Its binding signal is 1.03 fold enrichment (6-mer frequency, TF over GST control).

What does the source list for GGCAGC?
binding signal [3]: 1.02 fold enrichment (6-mer frequency, TF over GST control); binding signal [4]: 1.02 fold enrichment (6-mer frequency, TF over GST control); binding signal [5]: 1.02 fold enrichment (6-mer frequency, TF over GST control)

With GTGGTA as the sequence, how does the binding signal [6] read?
Its binding signal is 1.02 fold enrichment (6-mer frequency, TF over GST control).

And the binding signal [7]?
Its binding signal is 1 fold enrichment (6-mer frequency, TF over GST control).

What about the binding signal [1] of the same sequence?
Its binding signal is 1.02 fold enrichment (6-mer frequency, TF over GST control).

Which binding signal [6] does the source give for GTAGCC here?
The binding signal was 1.03 fold enrichment (6-mer frequency, TF over GST control).

With AGTTTA as the sequence, how does the binding signal [6] read?
Its binding signal is 1.01 fold enrichment (6-mer frequency, TF over GST control).

What about the binding signal [2] of the same sequence?
The binding signal was 1.09 fold enrichment (6-mer frequency, TF over GST control).

AGCCCA was tested. Which binding signal [4] did it give?
Its binding signal is 1.01 fold enrichment (6-mer frequency, TF over GST control).

With CCTAGT as the sequence, how does the binding signal [8] read?
Its binding signal is 1.06 fold enrichment (6-mer frequency, TF over GST control).

CCGTTA was tested. Which binding signal [9] did it give?
Its binding signal is 1.04 fold enrichment (6-mer frequency, TF over GST control).

For CGGCAC, which binding signal [9] is on record?
Its binding signal is 1.02 fold enrichment (6-mer frequency, TF over GST control).

And the binding signal [10]?
Its binding signal is 1.03 fold enrichment (6-mer frequency, TF over GST control).
